Test results reported in PubChem BioAssay (NCI).
Values joined by “and” are separate entries in the source; they are usually repeats but may differ in a detail not shown here. Identical values can stand only once. The panel holds about 83,000 compounds, 20% with a hit somewhere; the sample as a whole holds those more often.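 Cell lines were cultured in 96-well plates, exposed to a single compound concentration, and assessed for percent growth 48 hours later.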 Active and inactive are the calls of the source. The calls were made as follows: active = growth percent below 10; inactive = the rest.

test system: MDA-MB-468 breast; test: NCI-60 one-dose screen, 48 h (100 = growth as untreated, 0 = no growth, -100 = all killed); settings: 10 µM unless noted

| Structure (SMILES) | growth |
| --- | --- |
| O=C1CCC(C(=O)N/N=C/c2ccc([N+](=O)[O-])cc2)N1 (stereo not given) | 110% (inactive) |
| COc1cccc(NC(=O)Cn2cc(CN3CCN(c4ccnc5cc(Cl)ccc45)CC3)nn2)c1 | 84.1% (inactive) |
| COc1ccc(NC(=O)[C@H](C)N)cc1C(=O)Nc1cccc(-c2cc(=O)c3c(OC)c(OC)c(OC)cc3o2)c1 | 58.5% (inactive) |
| CC(=O)OCCCCCNc1ccccc1 | 125% (inactive) |
| O=C(OCc1ccc2c(Cl)cc(Cl)c(O)c2n1)c1cc2ccccc2[nH]1 | -73.1% (active) |
| Oc1ccc(Br)cc1Sc1cc(Br)ccc1O | 82.3% (inactive) |
| N/C(=N\c1nc2ccccc2s1)NC(=O)Nc1cccc2ccccc12 | 3.96% (active) |
| Oc1ccc(-c2nc(-c3ccc4oc5ccc(-c6[nH]c(-c7ccc(O)cc7)nc6-c6ccccc6)cc5c4c3)c(-c3ccccc3)[nH]2)cc1 | 6.14% (active) |
| COc1ccc2c3c(ccc2c1)C(=O)/C(=C\O)CC3 | 111% (inactive) |
| O=C(O)c1cn(C2CC2)c2cc(N3CCN(Cc4c(O)ccc5ccccc45)CC3)c(F)cc2c1=O | 35.1% (inactive) |
| CC(C)c1ccc2occ(C=C3C(=O)NC(=O)NC3=O)c(=O)c2c1 | 96.9% (inactive) |
| O=S(=O)(Nc1ccc(I)cc1F)c1ccc(-c2cnc(C3CC3)o2)cc1 | -9.07% (active) |
| COc1ccc([C@H]2C(=O)N(c3cc(OC)c(OC)c(OC)c3)[C@@H]2c2ccc(OC)c(O)c2)cc1 | -2.22% (active) |
| COc1ccc2c(c1)C(C)Cc1c(ncnc1-n1c(C)nc3ccccc31)N2C (stereo not given) | 26.2% (inactive) |
| COc1cc(Nc2nc3ccccc3cc2C(=O)Nc2ccc(F)c(F)c2)cc(OC)c1OC | 4.15% (active) |
| CC1CCN(CCCCCOc2ccc3oc4cc(Cl)ccc4c(=O)c3c2)CC1 | 57.7% (inactive) |
| Cc1nn(-c2ccccc2)c2c1N=c1s/c(=C\c3cn(-c4ccccc4)nc3-c3ccc(Cl)cc3)c(=O)n1C(C)N2 (stereo not given) | 86.6% (inactive) |
| CNC(=O)c1cc(Oc2ccc(NC(=O)Nc3ccc(Cl)c(C(F)(F)F)c3)cc2)ccn1 | -12.8% (active) and 20.5% (inactive) |
| COc1cc(/C=C/C(=O)C(=Cc2ccc(F)c(F)c2)C(=O)/C=C/c2ccc(O)c(OC)c2)ccc1O | 25.6% (inactive) |
| CCC([N+](=O)[O-])S(=O)(=O)c1ccc(C)cc1 (stereo not given) | 91.3% (inactive) |

| Structure (SMILES) | growth |
| --- | --- |
| C[C@]12CC[C@@H]3c4cc(OC(F)F)c(O)cc4CC[C@H]3[C@@H]1CC[C@@H]2OS(N)(=O)=O | -18.9% (active) |
| CC12CCC3c4ccccc4CCC3(CO1)C2 (stereo not given) | 88.7% (inactive) |
| C[C@]12CC[C@@H]3c4ccc(OCC(=O)O)cc4CC[C@H]3[C@@H]1CCC2=O | 113% (inactive) |
| CCN(CC)C(=O)c1cccnc1 | 109% (inactive) |
| O=C(O)c1ccc(-n2cc(CNc3cc(F)c(F)c(F)c3)c(-c3cccc(F)c3)n2)cc1 | 95.4% (inactive) |
| CC1=CCC(OC(=O)C(C)(C)CCC(O)(C(=O)OC2(C(C)C)CCC3(C)OC3C2)C(C)C)(C(C)C)CC1 (stereo not given) | -64.4% (active) |
| COc1ccc(C(=O)c2cc3c(N)c(C(=O)Nc4cccc(Cl)c4)sc3nc2C)cc1 | 10.5% (inactive) |
| COc1ccccc1S(=O)(=O)Nc1ccc2c(c1)CN(C)C(=O)N2 | 21.1% (inactive) |
| COc1cc(CNc2oc(-c3ccccc3)c(-c3ccccc3)c2C#N)cc(CN2CCN(C)CC2)c1O | 57.4% (inactive) |
| COc1cccc(-c2nc3sccn3c2-c2ccnc(NCCNS(=O)(=O)c3ccc(F)cc3)c2)c1 | 19.2% (inactive) |
| O=C1c2ccccc2-c2c1c1cccnc1c(=O)n2C[C@H](O)CO | 88.4% (inactive) |
| O=[N+]([O-])c1ccc(SSc2ccc([N+](=O)[O-])cc2Cl)c(Cl)c1 | 74.6% (inactive) |
| COc1cc([C@@H]2c3cc4c(cc3[C@H](SC(=N)N)[C@H]3COC(=O)[C@H]23)OCO4)cc(OC)c1OC | -4.2% (active) |
| CCn1cc(-c2ccnc(NCCNS(=O)(=O)c3ccc(Br)cc3)c2)c(-c2cccc(OC)c2)n1 | 60.6% (inactive) |
| CSc1ccc(SC2c3ccc(C)cc3Oc3nc(N)c(C#N)c(N)c32)cc1 (stereo not given) | -75.8% (active) |
| NCCOc1ncccc1/C=C1\c2ccccc2-c2ccc(C(F)F)cc21 | 85.5% (inactive) |
| CC(C)c1ccc(C(=O)OC2CCCC2)cc1 | 106% (inactive) |
| O=C(/C=C/c1sc(Cl)nc1Cl)c1ccccc1 | 55.3% (inactive) |
| COc1cc(/C=C/C(=O)c2ccccc2)ccc1Oc1nc(NCCO)nc(N2CCOCC2)n1 | 103% (inactive) |
| Cc1ccc(S(=O)(=O)NCC[C@@H]2C[C@H]2c2cc3ccccc3s2)cc1 | 83.7% (inactive) |
